Holding throughout (settings): mRNA level, 48 h; actives raise or lower the signal
Read-out in experiment [1]: DNA damage-inducible transcript 3 (DDIT3), DDIT3 (gene 1649)
The experiment is described as follows: LTEA_HepaRG_DDIT3: Life Technologies and Expression Analysis (LTEA) Assay for DNA damage-inducible transcript 3 (DDIT3) using HepaRG (AID 2283488). The essentials:
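HepaRG cells, 48 h after plating, exposed 48 h in serum-free induction medium to 8 half-log concentrations up to 100 uM in 0.5% DMSO, in duplicate. DDIT3 mRNA measured by TaqMan qRT-PCR, normalized to ACTB, GAPDH and POLR2A. Fitted bidirectionally against DMSO.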

Read-out in experiment [2]: Pro-epidermal growth factor (Homo sapiens) (UniProt P01133)
In words: LTEA_HepaRG_EGF: Life Technologies and Expression Analysis (LTEA) Assay for Epidermal growth factor (EGF) using HepaRG (AID 2283489). The essentials:
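HepaRG, 48 h dosing, 100 uM top, half-log x8, 0.5% DMSO. Readout: TaqMan qRT-PCR (Fluidigm array), housekeeping-normalized. Gain or loss of signal fit vs DMSO.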

Read-out in experiment [3]: Early growth response protein 1 (EGR1) transcription factor, EGR1 (gene 1958)
In words: LTEA_HepaRG_EGR1: Life Technologies and Expression Analysis (LTEA) Assay for Early growth response protein 1 (EGR1) transcription factor using HepaRG (AID 2283490). In a few lines:
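Read-out is EGR1 mRNA level by qRT-PCR, normalized to three housekeeping genes and analysed for gain or loss of signal against 0.5% DMSO. Source cells: human HepaRG, treated 48 h at up to 100 uM in half-log dilutions.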

Read-out in experiment [4]: Ezrin (EZR), EZR (gene 7430)
In words: LTEA_HepaRG_EZR: Life Technologies and Expression Analysis (LTEA) Assay for Ezrin (EZR) using HepaRG (AID 2283491). The essentials: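 EZR transcript levels came from Fluidigm qRT-PCR and were normalized to three housekeeping genes after 48 h chemical exposure of HepaRG cells. Dosing used an 8-point half-log series with a 100 uM top concentration in 0.5% DMSO, tested in duplicate; both directions were fitted versus vehicle.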

Read-out in another experiment: CYP3A5 (gene 1577)
The experiment is described as follows: LTEA_HepaRG_CYP3A5: Life Technologies and Expression Analysis (LTEA) Assay for CYP3A5 using HepaRG (AID 2283493). In a few lines: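 HepaRG cells, plated 48 h then in serum-free induction medium, dosed in duplicate for 48 h with eight half-log concentrations up to 100 uM in 0.5% DMSO. Gene mRNA by Fluidigm TaqMan qRT-PCR, normalized to ACTB, GAPDH, POLR2A.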

Read-out in experiment [5]: Fatty Acid-Binding Protein 1 (FABP1), FABP1 (gene 2168)
In words: LTEA_HepaRG_FABP1: Life Technologies and Expression Analysis (LTEA) Assay for Fatty Acid-Binding Protein 1 (FABP1) using HepaRG (AID 2283494). In a few lines: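 HepaRG, 48 h post-plating switched to serum-free induction medium, then dosed 48 h (duplicate, 8 pts, ≤100 uM, 0.5% DMSO). RNA → Fluidigm TaqMan qRT-PCR, FABP1 normed to ACTB/GAPDH/POLR2A. Bidirectional curve fit vs DMSO.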

Read-out in experiment [6]: Cytochrome P450 4A22 (Homo sapiens) (UniProt Q5TCH4)
In words: LTEA_HepaRG_CYP4A22: Life Technologies and Expression Analysis (LTEA) Assay for Cytochrome P450 4A22 (CYP4A22) using HepaRG (AID 2283495). In a few lines: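 Readout is CYP4A22 transcript induction or loss, quantified by qRT-PCR and normalized to ACTB, GAPDH and POLR2A. Human HepaRG cells receive test chemicals for 48 h at eight half-log concentrations from 100 uM in 0.5% DMSO.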

Read-out in experiment [7]: Cytochrome P450 7A1 (Homo sapiens) (UniProt P22680)
In words: LTEA_HepaRG_CYP7A1: Life Technologies and Expression Analysis (LTEA) Assay for Cytochrome P450 7A1 (CYP7A1) using HepaRG (AID 2283496). In a few lines: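 HepaRG cells plated 48 h, then switched to serum-free induction medium and exposed in duplicate for 48 h to 8-point half-log series from 100 uM in 0.5% DMSO. CYP7A1 mRNA by qRT-PCR (TaqMan), normalized to ACTB/GAPDH/POLR2A; bidirectional fit versus DMSO.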

Read-out in experiment [8]: Glutathione S-Transferase (GSTA2), GSTA2 (gene 2939)
The experiment is described as follows: LTEA_HepaRG_GSTA2: Life Technologies and Expression Analysis (LTEA) Assay for Glutathione S-Transferase (GSTA2) using HepaRG (AID 2283497). In a few lines: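 HepaRG, 48 h dosing, 8-pt half-log CRC from 100 uM, 0.5% DMSO vehicle, n=2; RNA → Fluidigm TaqMan qRT-PCR; GSTA2 vs ACTB/GAPDH/POLR2A; gain/loss fit vs DMSO.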

Read-out in experiment [9]: Cytochrome P450 3A7 (Homo sapiens) (UniProt P24462)
In words: LTEA_HepaRG_CYP3A7: Life Technologies and Expression Analysis (LTEA) Assay for CYP3A7 using HepaRG (AID 2283492). The essentials:
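Human HepaRG liver cells, 48 h post-plating, switched to serum-free induction medium and exposed in duplicate for 48 h. Dosing: 100 uM top, half-log dilutions, 8 points, 0.5% DMSO vehicle. Read-out: CYP3A7 mRNA, gain or loss fitted against DMSO baseline.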

Each structure is given as a SMILES string. Values joined by “and” are separate entries in the source; they are usually repeats but may differ in a detail not shown here. Equal values may be shown once. Some compounds were tested as several samples or in several runs, with calls that do not always agree. Active and inactive are the calls of the source. How the source made its calls: active means hit-call score of the fitted dose curve at least 0.9, where 1 is the maximum; inactive means score below 0.9.

Chain of Cytochrome P450 3A7 (Homo sapiens) (P24462 whole entry, looked up): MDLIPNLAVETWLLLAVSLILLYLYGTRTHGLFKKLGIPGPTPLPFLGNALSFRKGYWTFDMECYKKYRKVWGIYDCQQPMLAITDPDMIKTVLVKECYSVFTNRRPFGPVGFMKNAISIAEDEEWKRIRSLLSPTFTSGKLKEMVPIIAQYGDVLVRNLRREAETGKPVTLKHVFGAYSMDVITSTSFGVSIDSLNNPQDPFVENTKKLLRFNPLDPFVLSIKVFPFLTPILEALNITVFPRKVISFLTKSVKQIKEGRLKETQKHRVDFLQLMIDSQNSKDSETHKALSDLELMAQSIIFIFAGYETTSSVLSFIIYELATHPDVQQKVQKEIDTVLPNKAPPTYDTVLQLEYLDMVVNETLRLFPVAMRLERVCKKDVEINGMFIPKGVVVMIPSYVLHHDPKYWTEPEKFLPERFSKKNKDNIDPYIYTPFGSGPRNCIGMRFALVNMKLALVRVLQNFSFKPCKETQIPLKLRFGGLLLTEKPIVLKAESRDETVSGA

As for `O=C(O)COc1nc(Cl)c(Cl)cc1Cl`, the result (in [1]; in [2]; in experiment [3]; in experiment [4]; in the experiment with CYP3A5 (gene 1577); in experiment [5]) was inactive. For the same compound, the compound was classed as inactive in experiment [6], in experiment [7] and in experiment [8].

For the compound `Oc1ccccc1-c1ccccc1`, the call in experiment [1], in experiment [2], in experiment [3], in experiment [4], in experiment [9] and in [5] was inactive. In addition, the call in experiment [6], in experiment [7] and in [8] was inactive.

Regarding `CCCCNC(=O)OCC#CI`, the result (in experiment [1]; in experiment [2]; in [3]; in [4]; in the experiment with CYP3A5 (gene 1577); in [6]) was inactive. For the same compound, the AC50 (in general, the concentration at which the activity in the assay is half-maximal) in [9] is 50 µM (active); in [5], 50 µM (active); in experiment [7], 50 µM (active); in experiment [8], 9.92 µM (active).

With `C=CCC1=C(C)C(OC(=O)C2C(C=C(C)C)C2(C)C)CC1=O` (stereo not given), the call (in experiment [1]; in experiment [2]; in [4]; in experiment [9]; in the experiment with CYP3A5 (gene 1577); in experiment [8]) was inactive. Further, the AC50 in experiment [3] was 64.1 µM (active) and 71.1 µM (active) and 50 µM (active); in [5], 50 µM (active) and 44.6 µM (active); in experiment [6], 84.3 µM (active) and 94.1 µM (active) and 90.4 µM (active); in experiment [7], 3.67 µM (active) and 72.6 µM (active) and 19.4 µM (active); in experiment [8] it was 84.3 µM (active).

For the compound `C=CC1(C)OC(=O)N(c2cc(Cl)cc(Cl)c2)C1=O` (stereo not given), the outcome (in experiment [1]; in experiment [2]; in experiment [3]; in [4]; in the experiment with CYP3A5 (gene 1577); in experiment [5]) was inactive. Further, the outcome in experiment [6], in experiment [7] and in [8] was inactive. In experiment [9], the concentration at half-maximal activity (AC50) is 20.8 µM (active).

Consider `CC(C)(C)c1ccc(CSc2cnn(C(C)(C)C)c(=O)c2Cl)cc1`, for which the AC50 in experiment [1] is 2.06 µM (active); in [3], 1.12 µM (active); in experiment [9], 1.05 µM (active); in the experiment with CYP3A5 (gene 1577), 2.11 µM (active); in experiment [5] it was 2.8 µM (active); in experiment [6] it was 1.74 µM (active). Besides, the AC50 in experiment [7] is 26.1 µM (active); in experiment [8], 8.51 µM (active). In addition, the result in [2] was inactive.

With `CNC(=S)S`, the call (in [1]; in experiment [2]; in experiment [3]; in [4]; in experiment [9]; with CYP3A5 (gene 1577)) was inactive. Further, the compound was called inactive in experiment [5], in [6], in experiment [7] and in experiment [8].

`CS/C(C)=N/OC(=O)N(C)SN(C)C(=O)O/N=C(\C)SC`: the compound was called inactive (in [1]; in [2]; in experiment [3]; in [4]; in experiment [9]; with CYP3A5 (gene 1577)). Besides, the outcome in experiment [5], in experiment [6] and in [8] was inactive. Besides, the AC50 in experiment [7] was 9.92 µM (active).

Take `C#CCOS(=O)OC1CCCCC1Oc1ccc(C(C)(C)C)cc1` (stereo not given): the concentration at half-maximal activity (AC50) in experiment [1] is 15.2 µM (active); in experiment [2] it was 29.4 µM (active); in experiment [9] it was 29.5 µM (active); in the experiment with CYP3A5 (gene 1577), 30.1 µM (active); in experiment [5], 18.7 µM (active); in experiment [7] it was 26.6 µM (active). For the same compound, the concentration at half-maximal activity (AC50) in [8] was 27.7 µM (active). The compound was classed as inactive in experiment [3], in [4] and in experiment [6].

In the case of `CCON=C(CC)C1=C(O)CC(c2c(C)cc(C)cc2C)CC1=O` (stereo not given), the outcome (in experiment [1]; in [2]; in experiment [3]; in experiment [4]; with CYP3A5 (gene 1577); in experiment [5]) was inactive. The outcome in [7] and in experiment [8] was inactive. For the same compound, in [6], the AC50 is 18.9 µM (active).

For the compound `CC1COC(Cn2cncn2)(c2ccc(Oc3ccc(Cl)cc3)cc2Cl)O1` (stereo not given), the half-maximal activity concentration (AC50) in experiment [1] was 12 µM (active); in experiment [3], 63.2 µM (active); in [4] it was 0.479 µM (active); in the experiment with CYP3A5 (gene 1577) it was 84.1 µM (active); in [5] it was 23.3 µM (active); in [6] it was 15.5 µM (active). Besides, the half-maximal activity concentration (AC50) in [7] is 13.8 µM (active); in [8], 19.7 µM (active). Besides, the result in experiment [2] and in experiment [9] was inactive.

`COC(=O)C(C)Oc1ccc(Oc2ccc(Cl)cc2Cl)cc1` (stereo not given): the outcome (in [1]; in [2]; in [3]; in experiment [4]; with CYP3A5 (gene 1577); in [5]) was inactive. Moreover, the compound was classed as inactive in experiment [7]. Also, the values for the AC50 in [9], in experiment [6] and in experiment [8] were 27.3 µM (active), 12.7 µM (active) and 74.4 µM (active), respectively.

On to `N#Cc1nn(-c2c(Cl)cc(C(F)(F)F)cc2Cl)c(N)c1S(=O)C(F)(F)F` (stereo not given), for which the half-maximal activity concentration (AC50) in experiment [1] was 30.2 µM (active); in [3], 13.2 µM (active); in experiment [4] it was 29.3 µM (active); in [5] it was 24.1 µM (active); in experiment [6], 26.2 µM (active); in [7] it was 35 µM (active). For the same compound, in experiment [8], the concentration at half-maximal activity (AC50) is 32 µM (active). In addition, the result with CYP3A5 (gene 1577) was inactive.

The values above are taken from PubChem BioAssay (EPA / NIEHS).
